Assay results published in PMC4336329 (PLoS ONE, 2015).
In all, about 310,000 compounds went through this assay and about 14,000 (4.5%) showed an effect of 50% or more. The effect is printed as a negative number. What follows is part of a selection rich in strong results, with near analogues and random picks from the rest.

These compounds were tested against human ether-à-go-go-related gene (hERG) potassium channel (human, UniProt Q12809) (assay: primary screen, population patch clamp on CHO cells stably expressing hERG; higher = less effect of the substance).
human ether-à-go-go-related gene (hERG) potassium channel, sequence (Q12809 whole entry, looked up): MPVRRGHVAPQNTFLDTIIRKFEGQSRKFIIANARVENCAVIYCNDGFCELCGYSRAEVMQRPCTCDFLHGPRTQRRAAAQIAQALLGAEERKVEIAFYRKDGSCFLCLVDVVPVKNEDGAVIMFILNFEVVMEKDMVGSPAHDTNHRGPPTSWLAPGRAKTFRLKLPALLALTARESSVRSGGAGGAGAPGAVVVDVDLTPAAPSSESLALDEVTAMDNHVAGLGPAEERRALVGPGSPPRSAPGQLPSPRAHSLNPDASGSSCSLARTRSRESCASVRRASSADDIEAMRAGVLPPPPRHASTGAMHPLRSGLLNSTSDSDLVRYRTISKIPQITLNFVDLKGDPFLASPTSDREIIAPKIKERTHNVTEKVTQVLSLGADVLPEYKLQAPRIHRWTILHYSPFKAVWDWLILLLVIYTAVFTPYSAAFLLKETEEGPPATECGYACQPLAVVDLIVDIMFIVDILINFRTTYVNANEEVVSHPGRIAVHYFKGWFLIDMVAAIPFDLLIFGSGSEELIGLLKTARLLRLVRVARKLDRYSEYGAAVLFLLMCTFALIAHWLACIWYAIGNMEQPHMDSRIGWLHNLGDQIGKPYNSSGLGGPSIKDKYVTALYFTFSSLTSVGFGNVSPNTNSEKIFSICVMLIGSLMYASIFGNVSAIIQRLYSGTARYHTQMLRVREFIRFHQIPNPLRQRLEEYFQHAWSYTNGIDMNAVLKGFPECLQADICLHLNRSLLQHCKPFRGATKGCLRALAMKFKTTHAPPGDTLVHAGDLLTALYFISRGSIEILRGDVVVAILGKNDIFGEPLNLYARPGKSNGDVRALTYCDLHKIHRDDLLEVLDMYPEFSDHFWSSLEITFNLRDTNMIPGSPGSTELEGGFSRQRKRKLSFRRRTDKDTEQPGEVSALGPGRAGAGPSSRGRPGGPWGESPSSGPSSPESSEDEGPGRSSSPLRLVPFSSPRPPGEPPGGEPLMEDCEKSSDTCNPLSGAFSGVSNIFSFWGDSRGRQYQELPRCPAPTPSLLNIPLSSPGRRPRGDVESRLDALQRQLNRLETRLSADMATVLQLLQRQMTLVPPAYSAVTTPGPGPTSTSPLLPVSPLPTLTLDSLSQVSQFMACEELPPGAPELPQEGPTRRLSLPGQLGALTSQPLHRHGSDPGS
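Also: peak tail current of the secondary pulse compared with the same well before compound.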

Q: How did the “hERG current change (%, negative = inhibition) at 10uM” value turn out when Cc1cccc(NC(=O)Cn2cnc3c(oc4ccccc43)c2=O)c1 was run?
A: 12.5%

Q: OC(CNCc1ccccc1)COc1ccccc1 (stereo not drawn) was tested. Which “hERG current change (%, negative = inhibition) at 10uM” value did it give?
A: -11.9%

Q: How did the “hERG current change (%, negative = inhibition) at 10uM” value turn out when CCN(CC)CCOC(=O)c1ccc([N+](=O)[O-])cc1.Cl was run?
A: -23.1%

Q: How did the “hERG current change (%, negative = inhibition) at 10uM” value turn out when O=C(COc1ccc(-c2ccccc2)cc1)N/N=C/c1cccnc1 was run?
A: 7.95%

Q: How did the “hERG current change (%, negative = inhibition) at 10uM” value turn out when CC(C)Oc1cccc(C(=O)C2CCCN(S(=O)(=O)C(C)C)C2)c1 (stereo not drawn) was run?
A: -21.7%

Q: Cc1nn(C(C)C(=O)NCCCN(Cc2ccccc2)C(C)C)c(=O)c2c1sc1ccccc12 (stereo not drawn) was tested. Which “hERG current change (%, negative = inhibition) at 10uM” value did it give?
A: -11.7%

Q: For CCCCNC(=O)c1ccc2c(c1)N(CC)C(=O)CS2, which “hERG current change (%, negative = inhibition) at 10uM” value is on record?
A: -2.74%

Q: For CSc1ccc(CN2CCC(CO)(CCOc3ccccc3)CC2)cc1, which “hERG current change (%, negative = inhibition) at 10uM” value is on record?
A: -78.4%

Q: With CCCN(CCC)CCCNC(=O)Cn1cnc2sc(C)c(S(=O)(=O)N3CCCCC3)c2c1=O as the compound, how does the “hERG current change (%, negative = inhibition) at 10uM” value read?
A: 9.2%

Q: CCN(CC)S(=O)(=O)c1cccc(C(=O)NCCCN2CCOCC2)c1 was tested. Which “hERG current change (%, negative = inhibition) at 10uM” value did it give?
A: 9.9%

Q: Which “hERG current change (%, negative = inhibition) at 10uM” value does the source give for COc1cccc(C(=O)Nc2ccc3nc(N4CCOCC4)cc(C)c3c2)c1 here?
A: -55%

Q: How did the “hERG current change (%, negative = inhibition) at 10uM” value turn out when C/C(=N\NC(=O)c1ccc2c(c1)OCO2)c1ccc(O)cc1 was run?
A: 13.1%

Q: COc1ccc(CNC(=O)C[C@H]2C(=O)N(Cc3ccccc3)C[C@@H]2Cc2ccccc2)cc1 was tested. Which “hERG current change (%, negative = inhibition) at 10uM” value did it give?
A: 2.76%

Q: How did the “hERG current change (%, negative = inhibition) at 10uM” value turn out when C=CCn1c(NC(=O)c2ccc(Br)o2)c(C(=O)OCC)sc1=S was run?
A: 37%

Q: CC(=O)c1ccc(S(=O)(=O)NC2CC(=O)N(c3ccc(Cl)cc3)C2)cc1 (stereo not drawn) was tested. Which “hERG current change (%, negative = inhibition) at 10uM” value did it give?
A: -34.8%

Q: For O=C(NC1CC1)C1=C[C@@H](c2ccc(Br)cc2)C[C@@H](OCc2ccc(CO)cc2)O1, which “hERG current change (%, negative = inhibition) at 10uM” value is on record?
A: -56.4%

Q: How did the “hERG current change (%, negative = inhibition) at 10uM” value turn out when O=C(CSc1nnc2ccc(-c3ccccn3)nn12)Nc1ccc(F)cc1F was run?
A: -18%

Q: With CCOC(=O)c1ccc(NC(=O)NC2CC3CCC(C2)N3Cc2nnnn2Cc2ccco2)cc1 (stereo not drawn) as the compound, how does the “hERG current change (%, negative = inhibition) at 10uM” value read?
A: -21.1%

Q: With Cc1ccc(C(=O)NCC(c2ccco2)N2CCc3ccccc32)cc1C (stereo not drawn) as the compound, how does the “hERG current change (%, negative = inhibition) at 10uM” value read?
A: -60.1%

Q: How did the “hERG current change (%, negative = inhibition) at 10uM” value turn out when CCOC(=O)c1ccc(NC(=O)NCCN2CCCCC2)cc1 was run?
A: -31.6%

Q: How did the “hERG current change (%, negative = inhibition) at 10uM” value turn out when CCNC(=S)NNC(=O)CCn1cc(C)cn1 was run?
A: 20.7%

Q: How did the “hERG current change (%, negative = inhibition) at 10uM” value turn out when Cc1ccc(S(=O)(=O)N2CCOCC2)cc1C(=O)OCC(=O)c1ccc(Br)cc1 was run?
A: 14.7%

Q: How did the “hERG current change (%, negative = inhibition) at 10uM” value turn out when CCC(COC)NCc1cn(-c2ccc(F)cc2F)nc1-c1ccccc1C (stereo not drawn) was run?
A: -18%

Q: CCOC(=O)C1CCN(c2ncnc3c2cnn3-c2ccc(OC)cc2)CC1 was tested. Which “hERG current change (%, negative = inhibition) at 10uM” value did it give?
A: -16.2%
